# Compound activity from PubChem.
# Ecoli rRNA inh: reduced GFP signal of wild-type E. coli, primary screen, bacterial rRNA inhibitor project, GFP/RFP fluorescence, OD600, single point. E. coli WT GFP vs humanized-ribosome RFP mutants, 24 h; stronger effect = lower value; DMSO median 0, no signal -100. 350,000 compounds, 1.6% hits. GFP signal change (wild-type ribosome), % (test concentration not listed);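 active means significant combined selectivity score with lowered wild-type GFP, culture density cut under 30%, mutant RFP and density less affected; inactive means any of these conditions unmet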
# ERAP1 HTS inh: human ERAP1 aminopeptidase inhibitors, primary screen, biochemical, single point, plate reader; 340,000 compounds, 0.15% hits; recombinant ERAP1, Leu-AMC fluorescence, 60 min; Endoplasmic reticulum aminopeptidase 1 (Homo sapiens), Q9NZ08; inhibition, % at 10.7 µM;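 active means mean replicate inhibition of at least 30%, or all replicates individually reaching that 30% level; inactive means mean below 30% and not every replicate reaching it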;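 further: 0% = neutral control wells and 100% = L-leucinethiol positive control wells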
# Target sequence (Q9NZ08 whole entry, looked up): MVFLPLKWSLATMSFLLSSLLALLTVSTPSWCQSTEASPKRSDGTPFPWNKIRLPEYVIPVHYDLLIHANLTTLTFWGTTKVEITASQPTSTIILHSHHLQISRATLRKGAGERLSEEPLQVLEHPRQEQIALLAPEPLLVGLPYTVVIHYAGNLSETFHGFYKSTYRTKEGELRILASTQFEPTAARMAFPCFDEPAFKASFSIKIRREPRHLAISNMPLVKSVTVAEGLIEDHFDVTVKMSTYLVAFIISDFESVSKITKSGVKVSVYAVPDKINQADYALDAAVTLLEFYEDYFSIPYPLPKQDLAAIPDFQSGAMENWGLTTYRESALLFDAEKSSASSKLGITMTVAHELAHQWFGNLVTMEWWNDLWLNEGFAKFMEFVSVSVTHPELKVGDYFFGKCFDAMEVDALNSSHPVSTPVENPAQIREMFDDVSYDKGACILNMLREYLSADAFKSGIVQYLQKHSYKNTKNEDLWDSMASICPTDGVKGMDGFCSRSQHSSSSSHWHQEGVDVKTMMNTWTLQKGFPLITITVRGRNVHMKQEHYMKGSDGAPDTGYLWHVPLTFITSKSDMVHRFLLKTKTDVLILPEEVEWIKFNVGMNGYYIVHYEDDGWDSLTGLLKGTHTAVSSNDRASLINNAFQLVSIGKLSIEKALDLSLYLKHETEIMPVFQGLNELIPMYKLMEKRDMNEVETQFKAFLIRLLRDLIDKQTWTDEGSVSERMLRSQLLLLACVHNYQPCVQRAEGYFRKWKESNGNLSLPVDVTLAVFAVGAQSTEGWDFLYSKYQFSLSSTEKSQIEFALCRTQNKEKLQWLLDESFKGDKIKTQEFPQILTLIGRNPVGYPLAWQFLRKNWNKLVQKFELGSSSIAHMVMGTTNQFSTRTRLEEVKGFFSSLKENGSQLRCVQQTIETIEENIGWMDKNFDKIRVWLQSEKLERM
# GSIS activator: GLuc luminescence reporter in INS-1E cells, primary screen for activators of glucose-dependent secretion of insulin. INS-1E GLuc reporter insulin secretion, 2-3 h. activation, % at 16.6 µM. 370,000 compounds, 0.61% hits. AID 743287, 2014;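 active means lowest replicate activation of at least 40%, so every replicate reaches that level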;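 further: 0% = median of neutral control wells and 100% = median of IBMX positive control wells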
# PGC1a acetyl inh: inhibitors of PGC1a acetylation signal, primary screen, cell-based, U2OS, AlphaScreen, inhibitor mode | 350,000 compounds, 0.17% hits | AID 651687, 2012 | AlphaScreen anti-acetyl-lysine; with virally co-expressed GCN5 acetyltransferase | inhibition, % at 15.6 µM;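 active means every replicate shows inhibition of at least 40%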;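 further: 0% = neutral control wells and 100% = positive control wells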
# DENV2 CPE rescue: inhibitors of DENV2 cytopathic effect, primary screen, cell-based, plate reader, single concentration | DENV2-infected cells, cytopathic effect rescue | CPE inhibition, % at 9.99 µM | 350,000 compounds, 1.7% hits | AID 651640, 2012; in the data active means CPE inhibition above about 20%, passing the limit was not always enough; tested in BHK-21 cells;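 further: 0% = median of neutral control wells and 100% = median of positive control wells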
# CaV13 FRET inh: Disruptors of the CACNA1D IQ motif to Ca2+-dependent inactivation inhibitor domain association, primary screening, Förster resonance energy transfer in intact living … | HEK cells, CFP/YFP FRET ICDI-IQ, plate reader, 10 min; percent FRET-ratio fall versus neutral wells | inhibition, % at 12.3 µM | 340,000 compounds, 0.098% hits | AID 743397;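 active means mean replicate inhibition of at least 30% and at least 1% of replicates passing that level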;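 further: 0% = median of the neutral control wells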
# Starred values were filed as active, the others as inactive; . = not tested or not shown; + = active, no number. Compounds with a hit are over-represented: about 3.2% of the library has one in this group of screens.
SMILES,Ecoli rRNA inh,ERAP1 HTS inh,GSIS activator,PGC1a acetyl inh,DENV2 CPE rescue,CaV13 FRET inh
O=C(Nc1cccc(-n2cnnn2)c1)C1CCCN(C(=O)Cc2cccc(Cl)c2)C1 (stereo not given),2.0,2.6,.,-13.4,60.5*,-17.1
O=C(Nc1ccc2cn[nH]c2c1)c1c(Cl)cccc1Cl,.,.,0.3,-2.0,.,-5.4
C[C@@H]1CN([C@@H](C)CO)C(=O)c2cc(NC(=O)NC3CCCCC3)ccc2O[C@H]1CN(C)Cc1ccc2c(c1)OCO2,0.7,2.9,-20.2,-2.9,8.5,.
O=C(/C=C/c1ccc(O)c(O)c1)c1ccccc1O,-32.0*,4.5,-47.3,17.0,2.7,-10.5
COc1ccc2c3c([nH]c2c1)[C@H](CO)N(C(=O)c1cnccn1)CC31CN(S(C)(=O)=O)C1,1.6,0.6,0.9,11.4,17.3,.
COc1ccc(S(=O)(=O)N(C)C[C@@H]2Oc3ccc(NS(C)(=O)=O)cc3C(=O)N([C@H](C)CO)C[C@@H]2C)cc1,1.3,1.1,17.5,-2.8,0.9,.
NC(=O)c1cc(Cl)cn(-c2ccccc2)c1=O,11.5,-2.4,.,-3.6,82.5*,-6.6
CC(C)(C)c1cc(CN2CCN(CCO)CC2)cc(C(C)(C)C)c1O,.,.,.,-28.4,.,-5.3
O=C(CCN1C(=O)/C(=C\c2cccs2)SC1=S)Nc1ccc(C(=O)O)cc1,-11.3,-11.9,-10.2,.,-1.6,-3.1
O=C(CN1CCC(n2nnc3cc(F)ccc32)CC1)N1CCc2ccccc2C1,-23.1*,-4.1,-5.5,-20.0,7.6,-6.2
Cc1cccc(C)c1NC(=O)CN1CCN(C(=O)c2cc(C3CC3)nn2-c2ccccc2)CC1,-0.7,-2.5,.,-14.8,80.6*,-10.2
COc1ccc(CCNC(=O)c2cnc3scc(C)n3c2=O)cc1OC,-9.8,4.3,61.4*,1.2,75.1*,-6.4
CCC(=O)Nc1c(C#N)c2nc3ccccc3nc2n1C1CCCCC1,.,.,.,.,.,-4.1
COc1ccc(C[C@H]2CCn3cc(nn3)COCCNC2=O)cc1,1.8,.,8.8,.,.,.
Cc1ccc(NC2CNC(=O)NC2=O)cc1C (stereo not given),13.0,1.6,4.7,0.3,9.6,-5.4
COCC(=O)N1CC2(C1)CN(C(=O)NC1CCCC1)[C@H](CO)c1c2c2ccc(OC)cc2n1C,0.8,0.0,-3.3,-16.9,68.5*,.
COc1cc(C(=O)N=c2sccn2C)c([N+](=O)[O-])cc1OC,15.7,45.0*,24.7,0.0,4.2,-9.8
CC(C)CCN(CCC(C)C)CC(O)Cn1c2ccccc2c(=O)c2ccccc21 (stereo not given),.,-1.0,.,-5.1,-3.6,+
COCC(=O)Nc1ccc2c(c1)C(=O)N(C)C[C@H](OC)[C@@H](C)CN(Cc1cccnc1)[C@H](C)CO2,-0.6,-2.7,8.0,-5.8,0.1,.
CN(C)C(=O)C[C@@H]1C=C[C@@H](NC(=O)NC2CCCCC2)[C@H](CO)O1,-0.6,-2.4,29.7,11.6,72.7*,.
CNC[C@H]1Oc2ncc(C#Cc3ccccc3F)cc2C(=O)N([C@@H](C)CO)C[C@H]1C,6.4,0.1,3.0,4.2,70.9*,.
CN1C(=O)c2cc(NC(=O)c3cccs3)ccc2OC[C@H]2O[C@H](CC(=O)O)CC[C@@H]21,2.0,2.6,1.8,7.7,-4.0,.
Cc1c(NC(=S)NC(=O)c2sc3ccccc3c2Cl)cccc1C(=O)O,-5.8,-2.0,62.7*,.,-1.7,-4.4
CCOc1ccc(C(=O)NCC(=O)N2CCCCCCC2)cc1,-2.7,0.3,-6.3,-7.6,22.2*,-1.7
C[C@@H](C(=O)NCCc1ccc(F)cc1)N1C(=O)N2CCc3c([nH]c4ccccc34)[C@@]2(C)C1=O,.,7.7,-9.9,-1.2,-9.7,.
SMILES,Ecoli rRNA inh,ERAP1 HTS inh,GSIS activator,PGC1a acetyl inh,DENV2 CPE rescue,CaV13 FRET inh
COc1cccc(NC(=O)c2nn(C)c(C(=O)Nc3cccc(OC)c3)c2[N+](=O)[O-])c1,-39.6*,-0.1,-22.1,.,-4.0,-2.9
O=C(N/N=C/c1ccco1)c1cc(-c2ccc(Cl)s2)[nH]n1,-25.7*,-0.7,18.8,-2.5,-1.5,-5.2
COC(=O)c1ccc(COc2ccccc2/C=C(\C#N)C(=O)Nc2ccc(C)cc2C)cc1,1.5,37.3*,11.8,-10.6,2.6,-3.3
C[C@@H]1COCn2nncc2CCCC(=O)N1,0.2,.,12.6,.,.,.
C[C@@H]1CN([C@@H](C)CO)S(=O)(=O)c2ccc(C#CC3CC3)cc2O[C@@H]1CN(C)C(=O)c1cnccn1,4.4,3.8,11.6,-4.3,-1.7,.
C=C1C(=O)[C@]23C[C@H]1CCC2[C@]1(C)C(=O)CC[C@@](C)(C(=O)O)C1C[C@@H]3O (stereo not given in full),1.0,.,93.5*,-11.8,-3.8,-6.7
CC(C)(C)OC(=O)C[C@H]1C/C=C\C[C@H](CC(=O)N[C@@H](CO)Cc2ccccc2)C(=O)N[C@H](C(C)(C)C)COC1=O,1.7,-1.5,26.6,.,62.6*,-8.4
CO[C@@H]1CN(C)C(=O)c2cc(NC(=O)Nc3ccccc3Cl)ccc2OC[C@@H](C)NC[C@@H]1C,0.8,3.0,5.6,-1.2,1.6,.
O=C(O)CC(NC(=O)C12CC3CC(CC(C3)C1)C2)c1ccc(OC2CCCC2)cc1 (stereo not given),-2.2,1.5,-7.8,-4.1,22.3*,3.3
C[C@@H]1CCCCO[C@@H](CN(C)S(=O)(=O)c2ccc(F)cc2)[C@@H](C)CN([C@H](C)CO)C(=O)c2cc(NC(=O)CCC(F)(F)F)ccc2O1,6.4,-2.3,13.8,0.6,3.4,.
COc1ccc(/C=C/C(=O)Nc2ccccc2C(=O)O)cc1,-35.5*,-0.5,11.8,.,-4.2,-2.0
C[C@@H]1CN([C@@H](C)CO)C(=O)Cc2cc(NC(=O)CCC(F)(F)F)ccc2O[C@H]1CN(C)CC1CC1,4.1,-2.5,3.7,-14.6,2.5,.
CCCCc1c(-c2ccccc2OC)ncn1Cc1ccc(Cl)cc1Cl,-50.0,0.0,.,.,-5.8,-10.0
